Activity calls are given as the source filed them. Cut-off read from the data, not from the text of the source, unless noted: active = inhibition above about 33%; inactive = the rest.
What was measured:
[1] = target: Nuclear receptor coactivator 1 (Homo sapiens) (UniProt Q15788); experiment: NCOA1 GAL4-fusion reporter inhibition – cell-based, luminescence, quadruplicate, confirmation (AID 588820;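 active = mean inhibition above 46.68%, the untreated control wells mean plus 3 SD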;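 note: 0% = DMSO wells and 100% = gossypol 36 µM treated wells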); conditions: HEK293 GAL4-SRC1 luciferase reporter, at 3.6 µM, hits give high values
[2] = repression of VP16-driven luciferase reporter – cell-based, luminescence, high throughput, counter-screen for SRC1 inhibitor project (AID 588824; in the data active = inhibition above about 25%); conditions: cell-based VP16 transactivation luciferase luminescence; at 3.6 µM; hits give high values
[3] = StAR promoter reporter inhibitors, counter-screen for LRH-1 inverse agonist project, cell-based, luminescence, high throughput (AID 651611; in the data active = inhibition above about 28%); conditions: StAR promoter luciferase reporter counterscreen, at 3.6 µM, hits give high values
[4] = target: Nuclear receptor subfamily 5 group A member 2 (Homo sapiens) (UniProt O00482); experiment: NR5A2 activity suppression in reporter cells – cell-based, luminescence, confirmation (AID 651613; in the data active = inhibition above about 42%;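 note: HEK293T cells co-transfected with LRH-1 and StAR promoter luciferase reporter; 0% = vehicle wells and 100% = parental cells lacking receptor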); conditions: cell-based LRH-1 luciferase reporter, inverse agonism; at 3.6 µM; hits give high values
[5] = target: Steroidogenic factor 1 (Homo sapiens) (UniProt Q13285); experiment: inverse agonism at SF1 nuclear receptor – cell-based, luminescence, high throughput, counter-screen for LRH-1 inverse agonist project (AID 651614; in the data active = inhibition above about 44%;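 note: cells cotransfected with StAR promoter reporter and SF1 expression vector; 0% = vehicle on cells with receptor and 100% = vehicle on cells lacking receptor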); conditions: cell-based SF1 luciferase reporter, at 3.6 µM, hits give high values
[6] = compounds suppressing VP16-driven luciferase signal – cell-based, luminescence, high throughput, counter-screen for LRH-1 inverse agonist project (AID 651615); conditions: Gal4-VP16 luciferase reporter cells, at 3.6 µM, hits give high values

Measured: inhibition

Steroidogenic factor 1 (Homo sapiens), sequence (Q13285 whole entry, looked up, the tested form may be a part): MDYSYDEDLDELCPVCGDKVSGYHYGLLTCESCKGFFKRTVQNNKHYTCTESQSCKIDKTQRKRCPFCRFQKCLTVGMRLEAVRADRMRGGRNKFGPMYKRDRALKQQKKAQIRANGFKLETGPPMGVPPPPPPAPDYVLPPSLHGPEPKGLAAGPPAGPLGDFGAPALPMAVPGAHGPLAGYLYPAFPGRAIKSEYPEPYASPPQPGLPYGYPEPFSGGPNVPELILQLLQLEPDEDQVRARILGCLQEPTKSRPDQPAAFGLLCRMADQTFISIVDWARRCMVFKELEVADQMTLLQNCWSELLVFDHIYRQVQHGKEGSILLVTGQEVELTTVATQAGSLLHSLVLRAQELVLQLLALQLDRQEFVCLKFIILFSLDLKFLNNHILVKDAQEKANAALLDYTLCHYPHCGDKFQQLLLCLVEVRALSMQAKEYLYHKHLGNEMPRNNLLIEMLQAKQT
Nuclear receptor coactivator 1 (Homo sapiens), sequence (Q15788 whole entry, looked up, the tested form may be a part): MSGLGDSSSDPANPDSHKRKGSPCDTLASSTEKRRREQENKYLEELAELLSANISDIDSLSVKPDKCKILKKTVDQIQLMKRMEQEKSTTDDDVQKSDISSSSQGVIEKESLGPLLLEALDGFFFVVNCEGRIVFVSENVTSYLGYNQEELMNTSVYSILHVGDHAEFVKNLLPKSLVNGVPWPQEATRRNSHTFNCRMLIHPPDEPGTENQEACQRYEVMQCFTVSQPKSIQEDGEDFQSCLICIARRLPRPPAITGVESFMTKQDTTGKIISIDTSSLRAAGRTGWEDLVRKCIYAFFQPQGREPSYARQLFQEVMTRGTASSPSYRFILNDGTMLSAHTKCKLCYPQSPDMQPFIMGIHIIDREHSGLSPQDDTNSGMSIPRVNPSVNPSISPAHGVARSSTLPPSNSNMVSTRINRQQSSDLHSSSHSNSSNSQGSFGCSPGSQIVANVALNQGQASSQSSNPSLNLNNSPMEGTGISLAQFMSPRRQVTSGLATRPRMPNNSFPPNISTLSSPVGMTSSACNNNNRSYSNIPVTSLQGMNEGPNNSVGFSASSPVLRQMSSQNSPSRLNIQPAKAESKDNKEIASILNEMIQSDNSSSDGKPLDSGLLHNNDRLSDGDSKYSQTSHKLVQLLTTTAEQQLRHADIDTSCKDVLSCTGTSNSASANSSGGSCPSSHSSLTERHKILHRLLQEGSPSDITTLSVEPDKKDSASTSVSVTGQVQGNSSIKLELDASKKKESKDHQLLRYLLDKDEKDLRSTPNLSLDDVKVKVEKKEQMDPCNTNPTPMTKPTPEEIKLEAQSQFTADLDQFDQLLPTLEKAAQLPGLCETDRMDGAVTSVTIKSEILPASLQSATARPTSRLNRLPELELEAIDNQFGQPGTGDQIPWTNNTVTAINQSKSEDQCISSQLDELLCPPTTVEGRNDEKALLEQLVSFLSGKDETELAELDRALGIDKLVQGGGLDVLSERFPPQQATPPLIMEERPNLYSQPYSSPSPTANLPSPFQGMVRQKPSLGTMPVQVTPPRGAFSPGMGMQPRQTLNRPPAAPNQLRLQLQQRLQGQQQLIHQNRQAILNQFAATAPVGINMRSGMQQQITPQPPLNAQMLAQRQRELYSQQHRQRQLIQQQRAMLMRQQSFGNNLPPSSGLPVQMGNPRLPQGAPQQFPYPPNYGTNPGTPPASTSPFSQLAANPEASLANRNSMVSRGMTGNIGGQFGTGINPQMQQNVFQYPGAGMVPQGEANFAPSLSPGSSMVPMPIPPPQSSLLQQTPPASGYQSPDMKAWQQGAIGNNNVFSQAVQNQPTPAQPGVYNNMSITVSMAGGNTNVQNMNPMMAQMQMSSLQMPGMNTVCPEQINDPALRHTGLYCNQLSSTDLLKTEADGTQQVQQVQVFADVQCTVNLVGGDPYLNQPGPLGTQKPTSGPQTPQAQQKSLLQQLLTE
Nuclear receptor subfamily 5 group A member 2 (Homo sapiens), sequence (O00482 whole entry, looked up): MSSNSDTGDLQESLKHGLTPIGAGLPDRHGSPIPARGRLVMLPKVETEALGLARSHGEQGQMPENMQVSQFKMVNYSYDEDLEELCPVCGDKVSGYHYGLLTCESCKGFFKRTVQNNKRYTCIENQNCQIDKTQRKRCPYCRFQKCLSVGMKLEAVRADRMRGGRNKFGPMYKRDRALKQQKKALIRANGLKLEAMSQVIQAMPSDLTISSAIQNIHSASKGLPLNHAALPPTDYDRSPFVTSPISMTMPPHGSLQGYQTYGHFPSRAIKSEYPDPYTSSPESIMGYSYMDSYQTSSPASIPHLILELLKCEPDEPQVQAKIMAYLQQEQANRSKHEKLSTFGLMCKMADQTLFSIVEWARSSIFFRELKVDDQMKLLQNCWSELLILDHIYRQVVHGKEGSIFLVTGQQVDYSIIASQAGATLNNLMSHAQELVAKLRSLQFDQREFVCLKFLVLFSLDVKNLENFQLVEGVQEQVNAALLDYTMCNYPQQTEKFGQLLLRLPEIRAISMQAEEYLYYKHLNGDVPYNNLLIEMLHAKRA

CCCCn1c2c(c(=N)c3c1CCC3)CCC2
inactive: [1] 4.17% | [3] 26.5%
active: [2] 33.1% | [4] 80.5% | [5] 61.9% | [6] 61%

CN(C)CCNc1ccc(CO)c2sc3ccc(O)cc3c(=O)c12
inactive: [1] 44.8%
active: [2] 39.1% | [3] 77% | [4] 89.5% | [5] 75.7% | [6] 61.2%

CC(=NNC(=S)N1CCCCC1)c1ccccn1
inactive: [1] 36.5%
active: [2] 61.5% | [3] 70.5% | [4] 95.3% | [5] 82.2% | [6] 52.6%

CC(=O)NC(c1ccc(Cl)cc1Cl)c1ccc2cccnc2c1O (configuration not stated)
active: [1] 67.2% | [2] 70.6% | [3] 85.4% | [4] 102% | [5] 86.8% | [6] 80.2%

NC(=O)[C@H]1CC2(CC(c3cccc(NC(=O)COc4ccc(Cl)cc4)c3)=NO2)CN1C(=O)Cc1ccc([N+](=O)[O-])cc1 (some centres not stated)
inactive: [1] 8.04% | [3] 13.5%
active: [2] 39.5% | [4] 55.8% | [5] 50.3% | [6] 52.5%

O=C(Nc1nonc1NC(=O)c1cccs1)c1cccs1
active: [3] 30.2% | [4] 64.1% | [5] 66% | [6] 52.7%
inactive: [1] -7.76% | [2] 21.9%

CC(C)C(=O)NC(c1ccc(Cl)cc1Cl)c1ccc2cccnc2c1O (configuration not stated)
inactive: [1] 6.86% | [2] 16.8% | [4] 35.2% | [5] 41.4%
active: [3] 48.2% | [6] 47.6%

— PubChem BioAssay
